# Reference: PubChem BioAssay (NCATS)
# Records with an inconclusive call do not appear. Calls of active or inactive are those of the source. The call rests on the fitted dose curve; in most records, active means well fitted curve in the direction sought with a large enough effect; inconclusive means small, poorly fitted or top-dose-only effect, or another doubt; inactive means no such curve, though single readings can be large; an effect the other way counts as inactive or inconclusive.
# Target: M-phase phosphoprotein 8 (Homo sapiens) (UniProt Q99549)
# Experiment: qHTS Validation Assay for Inhibitors for MPP8 Chromodomain Interactions with Methylated Histone Tails (AID 488949);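 further: AlphaScreen signal from MPP8 chromodomain bound to biotinylated H3K9me3 peptide; top concentration of the series differs between compounds; nearly all actives have a fitted effect of over 55% in size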
# Conditions: AlphaScreen MPP8 binding to H3K9me3 peptide; series mostly up to 57.1 µM; activity change, negative = inhibition: at the top concentration
# In short: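 Disruption of the preformed MPP8–trimethyl-H3K9 peptide complex (both 50 nM, 30 min, RT) is measured after 30 min compound exposure, using AlphaScreen proximity beads; aurintricarboxylic acid titration serves as plate control.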
# On the % scale 0 is the no-effect control and ±100 the full control effect.
# Sequence of M-phase phosphoprotein 8 (Homo sapiens) (Q99549 whole entry, looked up): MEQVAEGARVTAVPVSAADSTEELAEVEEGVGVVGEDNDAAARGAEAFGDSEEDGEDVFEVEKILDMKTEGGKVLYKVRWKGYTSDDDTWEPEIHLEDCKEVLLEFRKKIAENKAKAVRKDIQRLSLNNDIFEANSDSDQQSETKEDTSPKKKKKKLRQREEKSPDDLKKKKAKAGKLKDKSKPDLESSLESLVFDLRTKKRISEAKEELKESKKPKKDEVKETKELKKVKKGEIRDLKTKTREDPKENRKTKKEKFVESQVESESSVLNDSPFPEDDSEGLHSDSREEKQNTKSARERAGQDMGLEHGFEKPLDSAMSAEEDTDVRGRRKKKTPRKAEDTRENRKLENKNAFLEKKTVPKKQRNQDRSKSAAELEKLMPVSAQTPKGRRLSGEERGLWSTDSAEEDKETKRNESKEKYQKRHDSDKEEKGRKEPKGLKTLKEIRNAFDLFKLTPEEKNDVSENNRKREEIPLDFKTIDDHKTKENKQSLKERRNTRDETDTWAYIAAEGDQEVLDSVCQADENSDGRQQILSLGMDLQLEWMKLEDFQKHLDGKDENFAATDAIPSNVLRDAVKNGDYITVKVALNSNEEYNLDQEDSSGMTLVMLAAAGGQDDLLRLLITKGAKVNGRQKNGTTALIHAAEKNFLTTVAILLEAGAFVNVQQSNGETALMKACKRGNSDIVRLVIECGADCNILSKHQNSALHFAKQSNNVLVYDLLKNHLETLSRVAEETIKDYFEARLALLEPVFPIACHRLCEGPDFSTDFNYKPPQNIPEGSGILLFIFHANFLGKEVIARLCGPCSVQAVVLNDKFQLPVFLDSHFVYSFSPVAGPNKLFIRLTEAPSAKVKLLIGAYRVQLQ
row,Structure (SMILES),"activity change, negative = inhibition"
1,C=CCc1cccc(C=NNC(=O)CN2CCN(Cc3ccccc3)CC2)c1O,15.9% (inactive)
2,CCNC(=O)[C@H]1O[C@@H](n2cnc3c(N)nc(NCCc4ccc(CCC(=O)O)cc4)nc32)[C@H](O)[C@H]1O,32.4% [at 114 µM] (inactive)
3,C[C@H]1O[C@@H](n2cc(F)c(=O)[nH]c2=O)[C@H](O)[C@H]1O,-6.59% (inactive)

# Target: ATP-dependent 6-phosphofructokinase (Trypanosoma brucei brucei) (UniProt O15648)
# Experiment: qHTS Assay to Find Inhibitors of T. brucei phosphofructokinase: hit validation (AID 492961);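 further: luminescence reports ADP formed as PFK phosphorylates fructose-6-phosphate with ATP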
# Conditions: T. brucei PFK, ADP-Glo luminescence; series mostly up to 51.4 µM; activity change, negative = inhibition: at the top concentration
# In short: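 In this biochemical qHTS validation, titrated compounds were tested against 1.25 nM PFK with 0.1 mM ATP and 0.5 mM F6P. Percent activity came from controls lacking or containing enzyme.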
# Sequence of ATP-dependent 6-phosphofructokinase (Trypanosoma brucei brucei) (O15648 whole entry, looked up): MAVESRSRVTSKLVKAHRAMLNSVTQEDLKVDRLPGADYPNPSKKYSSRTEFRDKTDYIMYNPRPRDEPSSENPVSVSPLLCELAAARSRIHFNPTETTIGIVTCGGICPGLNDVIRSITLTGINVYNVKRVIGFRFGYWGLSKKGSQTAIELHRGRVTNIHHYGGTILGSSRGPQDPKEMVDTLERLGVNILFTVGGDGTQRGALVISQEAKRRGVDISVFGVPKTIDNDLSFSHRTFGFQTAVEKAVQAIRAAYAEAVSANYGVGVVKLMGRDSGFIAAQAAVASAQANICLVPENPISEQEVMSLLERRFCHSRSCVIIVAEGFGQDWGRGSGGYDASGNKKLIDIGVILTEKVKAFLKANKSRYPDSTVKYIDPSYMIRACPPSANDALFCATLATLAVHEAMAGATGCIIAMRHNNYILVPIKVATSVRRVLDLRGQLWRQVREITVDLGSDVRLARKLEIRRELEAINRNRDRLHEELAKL
row,Structure (SMILES),"activity change, negative = inhibition"
1,CN1CCN2c3ncccc3Cc3ccccc3C2C1 (configuration not stated),-6.51% (inactive)
2,Clc1ccc(COC(Cn2ccnc2)c2ccc(Cl)cc2Cl)c(Cl)c1 (configuration not stated),-6.9% [at 24.3 µM] (inactive)
3,CN1CC(=O)N2C(Cc3c([nH]c4ccccc34)[C@H]2c2ccc3c(c2)OCO3)C1=O (some centres not stated),-8.89% (inactive)
4,COc1cc2c(cc1OC)CC(=O)N(CCCN(C)C[C@H]1Cc3cc(OC)c(OC)cc31)CC2,3.9% (inactive)
5,COc1c(C)c2c(c(O)c1CC=C(C)CCC(=O)OCCN1CCOCC1)C(=O)OC2,-7.03% (inactive)
6,N#Cc1c(N(CC(=O)O)CC(=O)O)sc(C(=O)O)c1CC(=O)O,-8.15% (inactive)
7,NCC1CCC(C(=O)O)CC1 (configuration not stated),6.55% [at 24.3 µM] (inactive)
8,CS(=O)(=O)c1ccc(C2=C(c3ccccc3)C(=O)OC2)cc1,4% (inactive)
9,O=C(O)c1nc(=O)[nH]c(=O)[nH]1,-10.1% (inactive)
10,O=C1C(CCC(O)c2ccc(F)cc2)C(c2ccc(O)cc2)N1c1ccc(F)cc1 (configuration not stated),-0.787% (inactive)
11,N#CC(c1ccc(Cl)cc1)c1c(Cl)cc(-n2ncc(=O)[nH]c2=O)cc1Cl (configuration not stated),0% (inactive)
12,CC(C)CN(C[C@@H](O)[C@H](Cc1ccccc1)NC(=O)O[C@H]1CO[C@H]2OCC[C@H]21)S(=O)(=O)c1ccc(N)cc1,-2.67% (inactive)
13,COc1ccnc(CS(=O)c2nc3ccc(OC(F)F)cc3[nH]2)c1OC (configuration not stated),-18.3% (inactive)
14,NS(=O)(=O)c1cc(Cl)c(Cl)c(S(N)(=O)=O)c1,-2.48% [at 24.3 µM] (inactive)
